# USP2a inh: qHTS Assay for Inhibitors of Ubiquitin-specific Protease USP2a Using CHOP2 as the Reporter. Ubiquitin carboxyl-terminal hydrolase 2 (Homo sapiens), O75604. USP2 core, Ub-CHOP2 coupled fluorogenic reporter, 485/531. Potency, µM (titrated, usually from 38.3 µM), actives largely listed as inhibitors. 330,000 compounds, 0.01% hits
#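 USP2 core (10nM final) preincubated 30min RT with compound in 20mM Tris-HCl pH 8.0, 2mM CaCl2, 2mM beta-mercaptoethanol, 0.05% CHAPS; 25nM Ub-CHOP2 plus 25nM reporter substrate added, fluorescence (Ex485/Em531) read after 60min.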
# ATXN2 expr inh: Primary qHTS for Inhibitors of ATXN expression | 360,000 compounds, 0.72% hits | Potency, µM (top dose mostly 57 µM), usual class: inhibitors | HEK-293 ATXN2-luciferase reporter, luminescence, 24 h; note: nearly all actives have a fitted effect of over 55% in size
#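 ATXN2-luciferase reporter cells (luciferase flanked by upstream and downstream ATXN2 gene portions) were treated 24 h at 37 °C with compounds at up to 57 uM. SteadyGlo luminescence gave expression; GF-AFC fluorescence gave viability.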
# ATXN viability: Viability Counterscreen for Primary qHTS for Inhibitors of ATXN expression; S2 cells (HEK-293 line with an ATXN2-luciferase reporter) viability, CellTiter-Fluor protease fluorescence, 24 h; Potency, µM (top dose mostly 56.7 µM), actives largely listed as cytotoxic; 400,000 compounds, 0.49% hits; AID 651635, 2014; note: nearly all actives have a fitted effect of over 40% in size
# IL-1B inflam inh: qHTS for Inhibitors of Inflammasome Signaling: IL-1-beta AlphaLISA Primary Screen. THP-1 LPS/ATP IL-1B secretion, AlphaLISA, 16 h; hits give low values. activity change, % at 57.5 µM. 360,000 compounds, 4.7% hits; in the data active = activity change below about -50%; inconclusive = mostly about -30% to -49%
#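 THP-1 cells pretreated 1 hr with compounds (up to 57.5 uM final), then stimulated with LPS (250 ng/mL final) plus ATP (1.25 mM final); secreted IL-1B measured by AlphaLISA after 16 hr, decreased signal indicating inhibition.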
# USP1 inh: Inhibitors of USP1/UAF1: Primary Screen; recombinant USP1/UAF1, Ub-Rhodamine cleavage fluorescence; 390,000 compounds, 0.23% hits; Potency, µM (doses to about 57.1 µM), usual class: inhibitors; AID 743255, 2014; Ubiquitin carboxyl-terminal hydrolase 1 (Homo sapiens), O94782; note: nearly all actives have a fitted effect of over 60% in size
# Target sequence (O94782 whole entry, looked up): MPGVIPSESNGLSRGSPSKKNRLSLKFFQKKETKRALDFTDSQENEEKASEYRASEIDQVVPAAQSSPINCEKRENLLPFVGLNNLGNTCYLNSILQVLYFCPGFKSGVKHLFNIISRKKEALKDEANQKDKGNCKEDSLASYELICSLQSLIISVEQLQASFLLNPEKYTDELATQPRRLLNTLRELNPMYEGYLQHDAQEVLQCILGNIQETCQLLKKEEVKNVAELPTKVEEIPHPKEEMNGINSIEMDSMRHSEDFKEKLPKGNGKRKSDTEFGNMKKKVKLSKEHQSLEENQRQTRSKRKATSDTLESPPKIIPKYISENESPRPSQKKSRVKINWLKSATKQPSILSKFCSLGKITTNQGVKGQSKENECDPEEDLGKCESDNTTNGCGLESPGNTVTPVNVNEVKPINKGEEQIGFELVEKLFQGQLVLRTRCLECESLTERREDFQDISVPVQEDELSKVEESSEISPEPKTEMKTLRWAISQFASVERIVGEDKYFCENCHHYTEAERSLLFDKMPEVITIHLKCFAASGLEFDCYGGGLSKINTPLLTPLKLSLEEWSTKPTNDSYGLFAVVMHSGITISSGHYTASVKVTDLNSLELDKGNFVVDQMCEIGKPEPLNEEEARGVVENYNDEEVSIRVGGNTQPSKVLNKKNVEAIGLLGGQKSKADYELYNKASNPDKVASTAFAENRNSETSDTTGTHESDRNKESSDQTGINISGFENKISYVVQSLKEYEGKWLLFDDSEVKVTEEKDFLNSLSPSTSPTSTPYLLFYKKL
#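 In this screen, compounds sit with the deubiquitinase complex (1nM) for 15 min at room temperature before Ub-Rho is added at 150nM final. Fluorescence rise is then followed for 6 reads every 60 seconds.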
# A number is an active result; 0 = inactive; ? = inconclusive; - = no result shown. Compounds with a hit are over-represented: about 4.8% of the library has one in this group of screens. Unless noted, calls come from the whole dose curve; as a rule, active = well fitted curve in the direction sought with a large enough effect; inconclusive = small, poorly fitted or top-dose-only effect, or another doubt; inactive = no such curve, though single readings can be large; an effect the other way counts as inactive or inconclusive.
SMILES,USP2a inh,ATXN2 expr inh,ATXN viability,IL-1B inflam inh,USP1 inh
CCOCCCNC(=O)C1CCN(c2nn3cc(-c4ccc(F)cc4)nc3s2)CC1,-,-,-,-,0
COc1ccc2noc3c2c1C(=O)c1ccccc1-3,-,-,-,?,3.98µM
OC[C@H](O)[C@H](O)[C@@H](O)[C@@H](O)[C@@H]1SC(c2ccccc2)=NN1c1ccccc1,0,0,?,-61.6,0
Cc1cccc(C(=O)OCC(=O)Nc2ccc3c(c2)OCCO3)c1O,0,0,0,0,0
OC(c1ccccc1)(c1ccccc1)c1nccc2ccccc12,-,0,0,-55,0
O=C(Nc1nc2c(Cl)cccc2s1)c1ccc([N+](=O)[O-])o1,0,?,?,0,0
O=c1cc(CN2CCN(Cc3ccccc3)CC2)c2cc3c(cc2o1)CCC3,0,0,0,-69,0
CCCS(=O)(=O)c1nc(C)cc(C)c1S(C)(=O)=O,0,0,0,0,0
O=C(N/N=C\c1ccc(COc2ccc([N+](=O)[O-])cc2)o1)c1ccc(Cl)cc1,0,0,0,-60,0
Cc1[nH]c2ccccc2c1SCCNC(=O)c1ccc(Br)o1,0,0,0,-81.9,0
O=c1c(Cl)cc(Cl)nn1-c1ccccc1,0,?,-,-100,0
COCc1ccc(CN2Cc3cc(Cl)ccc3OC(C)C2)o1 (centres undefined),-,-,0,-,-
C(=N/Nc1nc(-c2ccccc2)cc(-c2ccccc2)n1)/c1cccnc1,0,0,0,-53,0
COc1ccccc1C(=O)NCCC(=O)NNC(=O)Cn1ccc(C(F)(F)F)n1,0,0,0,0,0
CC1=C(C)CC2C(C1)C(=O)c1ccc(Br)cc1S2(=O)=O (centres undefined),0,0,0,0,0
CC(C)(C)c1ccc(OCCC(=O)OCC(=O)NC(=O)NC2CCCC2)cc1,0,0,0,-86,0
Cc1ccc(C(=O)N2CCC(c3c[nH]c4ccccc34)(c3c[nH]c4ccccc34)CC2)cc1,-,0,?,-,0
COc1cc(O)c(C(CCN2CCCCC2)c2ccc3c(c2)OCO3)c(OC)c1 (centres undefined),0,?,?,-81,0
COc1ccc2c(c1)c(C(=O)OCCN(C)C)c(C)n2C,0,0,0,-69.3,0
C[C@@H]1CCCCCCCCC(=O)OCCN(C(=O)OC(C)(C)C)[C@H](C)CCCCCCCCC(=O)OCCN1C(=O)OC(C)(C)C,0,0,0,0,0
CCNC(=S)N1CCN(c2nc(CC)nc3sc4c(c23)CCCC4)CC1,0,0,?,-56.7,0
CCOC(=O)N=Nc1c2ccccc2c2nc3no[nH]c3nc12,0,?,-,-103.2,?
C/C(=N\N=C(N)N)c1cc(Cl)ccc1Cl,0,-,0,0,0
COc1ccc(Cl)cc1C(=O)Nc1ccccc1N1CCN(C(=O)C(C)C)CC1,0,22µM,?,?,?
CCN(CC)c1ccc(C(=O)O)cc1,0,-,0,0,0
SMILES,USP2a inh,ATXN2 expr inh,ATXN viability,IL-1B inflam inh,USP1 inh
CCN(CC)S(=O)(=O)c1ccc(C(=O)NNC(=O)c2cccs2)cc1,0,0,?,0,0
CCCCN(CC)C(=O)CCCn1c(=O)c2cccn2c2ccccc21,-,-,-,-,0
O=C(CN1CCN(c2ccccc2O)CC1)Nc1ccnn1C1CCCC1,0,0,0,0,0
O=C(Nc1ccccc1)OCCc1ccccn1,-,0,0,0,0
CC(=O)c1ccc(N2CCN(c3ccc(S(=O)(=O)NCCCN(C)C)cc3[N+](=O)[O-])CC2)cc1,0,-,0,0,0
O=C(c1ccc(F)c(F)c1)N1CCOc2ccc(CN3CCN(Cc4ccccn4)CC3)cc2C1,-,-,0,-,-
CC(C)(C)[C@H]1CCC(=O)N([C@H](CSc2ccccc2)Cc2ccccc2)CC1,0,0,?,0,0
Cc1nc2ncccn2c1-c1csc(Nc2ccc(O)cc2)n1,0,0,0,0,0
N#CC1=C(N)Oc2n[nH]c(-c3cccs3)c2C1C1C=CCCC1 (centres undefined),0,0,0,-94.4,0
